# Screens from PubChem BioAssay.
# KinaseGlo FLuc: Counterscreen for Luciferase (Kinase-Glo TM) Inhibition. Luciferin 4-monooxygenase (Photuris pensylvanica), Q27757. Kinase-Glo luciferase, ATP luminescence, 8 min. Potency, µM (titrated, usually from 38.3 µM), for inactives: at the highest dose activity change, negative = inhibition, most hits filed as inhibitors. 200,000 tested, 0.28% active; note: % is set by controls: 0 for no effect and ±100 for the full control effect; nearly all actives have a fitted effect of over 60% in size
#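 Luminescence was the read-out, taken after 8-minute incubation at ambient temperature. Luciferase turned over luciferin with 10 uM ATP in imidazole pH 7.2 buffer containing KCl, MgCl2, Tween 20 and BSA.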
# Rab9 prom act: qHTS Assay for Rab9 Promoter Activators | Huh7 Rab9 promoter-luciferase reporter, luminescence, 24 h | Potency, µM (doses to about 9.22 µM), for inactives: top-dose activation, negative = inhibition, hits mostly activators | 320,000 tested, 2.8% active; note: % of control where 0% means no effect; nearly all actives have a fitted effect of over 60% in size
#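 Huh7 cells stably carrying a Rab9 promoter-luciferase reporter, 1500 cells per well in OP-MEM I with 10% FBS, treated with compound 24 hours at 37C. Luciferase activity read by luminescence after 10 minutes with Amplite reagent.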
# SMN2 splice enh: qHTS Assay for Enhancers of SMN2 Splice Variant Expression; Potency, µM (top dose mostly 46.1 µM), inactives show at the highest dose activity change, positive = activation, hits mostly activators; HEK293 SMN2-luciferase splicing reporter, luminescence, 30-36 h; 210,000 tested, 2.8% active; AID 1458, 2008; note: % of control where 0% means no effect; nearly all actives have a fitted effect of over 55% in size
#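 HEK293 cells carry an SMN2 minigene-luciferase reporter in which exon 7 inclusion puts luciferase in frame. Cells were seeded at 2000 cells/well, attached for 10-12 hours, then exposed to compounds for 30-36 hours at 37C before ONE-Glo luminescence.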
# ELG1 genotoxic: qHTS screen for small molecules that induce genotoxicity in human embryonic kidney (HEK293T) cells expressing luciferase-tagged ELG1; HEK293T ELG1-luciferase reporter, luminescence, 16 h; Potency, µM (top dose mostly 46 µM), without a hit: top-dose activity change, positive = activation, hits mostly activators; 330,000 tested, 1.3% active; AID 504466, 2011; note: % of control where 0% means no effect; nearly all actives have a fitted effect of over 60% in size
#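 ELG1-luciferase HEK293T cells, 2,000/well; compound pinned in; 16 hr, 37 °C, 5% CO2; ONE-Glo, 30 min RT; luminescence on CCD imager.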
# NPC1 prom act: qHTS Assay for NPC1 Promoter Activators; Huh7 NPC1 promoter luciferase reporter, 24 h; Potency, µM (highest dose often 9.22 µM), for inactives: top-dose activation, usual class: activators; 320,000 tested, 2.4% active; note: % of control where 0% means no effect; nearly all actives have a fitted effect of over 60% in size
#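 Luminescence from an NPC1 promoter-driven luciferase reporter in stably transfected Huh7 cells was measured after 24 h compound treatment at 37 °C, followed by 10 min ambient incubation with luciferase detection reagent.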
# FLuc counter: qHTS profiling assay for firefly luciferase inhibitor/activator using purifed enzyme and Km concentrations of substrates (counterscreen for miR-21 project); Luciferin 4-monooxygenase (Photinus pyralis), P08659; 360,000 tested, 6.9% active; purified FLuc, Km substrates, luminescence inhibition; Potency, µM (titrated, usually from 57.5 µM), without a hit: top-dose activity change, negative = inhibition, actives largely listed as inhibitors; AID 588342, 2011;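 note: plate controls were vehicle for no effect and reference inhibitor for full effect; nearly all actives have a fitted effect of over 55% in size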
# Target sequence (P08659 whole entry, looked up): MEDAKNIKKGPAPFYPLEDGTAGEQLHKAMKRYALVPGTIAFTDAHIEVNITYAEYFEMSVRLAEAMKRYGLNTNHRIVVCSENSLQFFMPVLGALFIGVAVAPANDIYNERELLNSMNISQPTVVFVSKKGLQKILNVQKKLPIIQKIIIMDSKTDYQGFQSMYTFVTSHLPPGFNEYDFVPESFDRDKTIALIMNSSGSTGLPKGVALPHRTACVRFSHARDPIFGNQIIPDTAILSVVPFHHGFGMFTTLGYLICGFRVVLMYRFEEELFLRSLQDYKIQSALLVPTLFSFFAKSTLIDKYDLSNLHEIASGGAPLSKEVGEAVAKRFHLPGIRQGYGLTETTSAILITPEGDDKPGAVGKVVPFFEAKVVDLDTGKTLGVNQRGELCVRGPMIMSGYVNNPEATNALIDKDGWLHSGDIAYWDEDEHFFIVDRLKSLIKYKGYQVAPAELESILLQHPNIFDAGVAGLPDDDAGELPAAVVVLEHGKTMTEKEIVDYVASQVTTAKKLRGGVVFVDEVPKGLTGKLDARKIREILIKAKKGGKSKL
#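 Purified P. pyralis luciferase (10nM final) with 10uM D-luciferin and 10uM ATP (Km levels) in 50mM Tris acetate pH 7.5, 10mM Mg acetate, 0.01% Tween-20, 0.05% BSA; qHTS 6-point titration, ~60 µM downward; luminescence read.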
# Numbers without * were called inactive; ? = inconclusive; nt = no result given; [ ] = remark or other dose. A selection: hits, their analogues and other compounds. The true share with any hit is near 7.3%. Calls come from the whole dose curve; as a rule, active = well fitted curve in the direction sought with a large enough effect; inconclusive = small, poorly fitted or top-dose-only effect, or another doubt; inactive = no such curve, though single readings can be large; an effect the other way counts as inactive or inconclusive. Potency is the fitted concentration of half-maximal effect.
SMILES,KinaseGlo FLuc,Rab9 prom act,SMN2 splice enh,ELG1 genotoxic,NPC1 prom act,FLuc counter
Cc1cnc(-c2nnc(N(C)C(=O)c3cccnc3)s2)cn1,-1.3%,5.3%,4.1%,14.7%,4.4%,-1.0%
O=C(CSc1nnc(NC(=O)c2ccccc2)s1)NC1CCCC1,nt,?,nt,9.0%,?,2.69µM*
Cc1cc2n(n1)C(c1ccccc1)Nc1ccccc1-2 (stereo not drawn),-2.8%,-5.6%,-25.4%,6.8%,1.9%,3.7%
CCOCCCNC(=O)NC(C)c1c(-n2cccc2)sc2c1CCN(CC)C2 (stereo not drawn),nt,nt,nt,nt,nt,-4.5%
Cc1ccnc(NC(=O)c2ccc(S(=O)(=O)N3CCCCC3)cc2)c1,nt,0.9%,nt,-1.0%,3.2%,-9.4%
Cc1cccc(N=Cc2cc(Br)cc(Cl)c2O)c1,-4.9%,-2.3%,-6.2%,-0.7%,0.3%,?
C=Cc1ccc(CSc2nc(-c3ccccc3Cl)nc3c2Cc2c(CO)cnc(C)c2O3)cc1,nt,nt,nt,nt,nt,-1.8%
Cc1c(C(=S)Nc2ccccc2)cnn1-c1ccccc1,6.3%,?,5.3%,0.8%,?,15.1µM*
CNC(=S)N/N=C/c1cn(CCOc2ccc(OC)cc2)c2ccccc12,-1.1%,-2.8%,?,5.5%,-0.7%,21.3µM*
COc1ccc(OCc2cc(C(=O)NCCN3CCCc4ccccc43)no2)c(Cl)c1,nt,4.5%,nt,-20.2%,23.9%,23.9µM*
CCCCS(=O)(=O)N1CCc2nc(-c3ccccc3)c3c(c2C1)CO[C@@H](C)C3,-2.3%[7.66 µM],nt,-3.3%[9.22 µM],nt,nt,nt
Cc1nn(C)cc1C(=O)NNC(=S)Nc1ccccc1,1.3%,?,?,12.5%,22.5%,-7.9%
COc1ccc(-c2cn3nc(SCC(=O)NCC4CCCO4)ccc3n2)cc1 (stereo not drawn),nt,1.58µM*,nt,?,?,2.69µM*
O=C(Nn1cnnc1)c1csc2ccccc12,2.9%,-0.1%,?,-0.1%,1.4%,1.4%
COc1ccc(-c2noc(CSc3ccccc3)n2)cc1OC,nt,3.98µM*,nt,13.6%,?,13.5µM*
Cc1csc(N/N=C/c2ccc(O)c([N+](=O)[O-])c2)n1,1.7%,4.3%,18.0%,?,2.3%,21.3µM*
O=C(N/N=C/c1coc2ccccc2c1=O)c1cc(Br)ccc1O,nt,2.5%,nt,-7.1%,-0.4%,6.8%
COc1cc(/C=N/NC(=O)c2cc(-c3ccccc3OC(C)C)nc3ccccc23)ccc1O,4.1%,-0.2%,?,-6.8%,-1.1%,-3.4%
CCN(CC)CCC[C@H](C)Nc1c2ccc(Cl)cc2nc2ccc(OC)cc12,-0.4%[17.1 µM],nt,6.9%[20.6 µM],nt,nt,nt
CCc1ccc(C(=O)c2cn(Cc3ccc(F)cc3)c3cc(OC)c(OC)cc3c2=O)cc1,nt,nt,17.9%,nt,nt,-0.7%
Cc1cc[n+](CC(=O)c2cc3ccccc3oc2=O)cc1,1.4%,24.6%,-2.0%,14.7%,1.3%,23.9µM*
CC(=O)c1cnn(-c2ccccc2)c1C,1.9%,-3.6%,13.6%,4.4%,-2.1%,-2.6%
COc1cccc(/C=N/NC(=O)c2ccc3nc[nH]c3c2)c1,nt,1.9%,nt,1.1%,3.8%,15.1µM*
Cc1ccc(C(=O)Nc2nc3ccc(S(C)(=O)=O)cc3s2)cc1C,nt,11.9%,nt,9.8%,13.6%,-0.9%
CC(=O)Nc1ccc(SCc2ncc(-c3ccccc3)o2)cc1,nt,0.708µM*,nt,?,1.41µM*,13.5µM*
SMILES,KinaseGlo FLuc,Rab9 prom act,SMN2 splice enh,ELG1 genotoxic,NPC1 prom act,FLuc counter
CCS(=O)(=O)N1CC(=O)N(c2ccc(Cl)cc2)C(C)(C(=O)NC2CCCCC2)C1 (stereo not drawn),nt,nt,nt,nt,nt,-1.2%
COc1cccc(Nc2nc(-c3cccc(N4C(=O)c5ccccc5C4=O)c3)cs2)c1,0.8%,6.8%,20.9%,7.7%,13.3%,2.39µM*
COc1cccc(-c2cc(C(=O)NCC3CCCO3)c3cc(C)cc(C)c3n2)c1 (stereo not drawn),nt,16.4%,nt,14.9%,-4.1%,1.9µM*
Cc1oc(=O)c(NC(=O)c2ccccc2)cc1C(=O)c1ccccc1,-1.1%,2.24µM*,26.0%,?,?,15.1µM*
CCOC(=O)c1ccc(NC(=O)CCc2c(C)n(CC)c3cc(-c4ccccc4OC)nn3c2=O)cc1,nt,nt,10.5%,nt,nt,-2.4%
O=c1cc(-c2ccccc2)oc2cccc(O)c12,3.0%,nt,?,nt,nt,nt
Cc1c(NC(=O)c2ccc3c(c2)OCO3)cccc1-c1nc2ncccc2o1,-7.7%,-0.6%,-25.8%,2.6%,-1.6%,?
Cc1n(CC(=O)c2ccc(F)cc2)c2ccccc2[n+]1C,1.6%,-5.2%,-8.5%,-5.6%,-3.7%,-0.6%
COc1ccc(OC)c(/C=C/C(=O)c2ccc(Cl)cc2)c1,-0.8%,-5.1%,-32.3%,0.6%,-2.1%,10.7µM*
O=C(c1cc2c(s1)-c1ccccc1OC2)N1CCCC1,-1.3%,2.82µM*,-22.1%,?,?,12µM*
Cc1ccccc1Cn1nnc(-c2ccc3c(c2)OCO3)n1,3.4%,?,3.98µM*,18.8%,20.6%,15.1µM*
O=C(O)c1ccc(N=c2oc3cc(O)ccc3cc2C(=O)NCc2ccccc2)cc1,1.9%,-4.3%,-10.5%,5.3%,-0.2%,?
Cc1c(CC(=O)NCCc2ccccc2F)c(=O)oc2c(C)c3occ(C(C)(C)C)c3cc12,nt,nt,11.8%,nt,nt,0.5%
CCc1cccc(NCc2ccccc2-c2nnc(-c3ccccc3Cl)o2)c1,nt,nt,-2.9%,nt,nt,3.38µM*
CCc1ccc(NC(=O)CC2C(=O)N(c3cccc(OC)c3)C(=O)N2C2CCCC2)cc1 (stereo not drawn),nt,nt,nt,nt,nt,-4.1%
Cc1ccc(S(=O)(=O)NC2CCCC2)cc1C,-2.3%,3.6%,-0.8%,-1.3%,0.1%,-1.7%
CC(=O)Nc1ccc(SC[C@H](CC(C)C)N2CCN(CCc3ccccc3)CCC2=O)cc1,nt,-13.4%,nt,-8.2%,3.6%,0.1%
CCOc1ccc2nc(N3CCCC(C(=O)NCc4ccccc4OC)C3)sc2c1 (stereo not drawn),nt,nt,11.3%,nt,nt,?
CCc1ccc(NC(=O)c2cnn(-c3ccccc3)c2C)cc1,-7.8%,0.562µM*,5.62µM*,?,0.501µM*,0.675µM*
O=C(N/N=C/c1coc2ccccc2c1=O)c1ccccc1,-5.5%,-5.7%,-3.6%,-3.8%,-2.9%,16.9µM*
Cc1ccc(C(=O)Nc2cccc3cccnc23)cc1C,nt,?,nt,?,2.82µM*,12µM*
Cn1c(=S)n(/N=C/c2ccc3c(c2)OCO3)c2ccccc21,0.2%,16.7%,-3.1%,6.9%,29.0%,?
Cc1ccc(-n2cc(C(=O)OCc3ccc(Cl)cc3)c3ccccc3c2=O)cc1,nt,nt,nt,nt,nt,-3.1%
CCc1cccc(NC(=O)CN(C)S(=O)(=O)c2ccc3c(c2)n(C)c(=O)c(=O)n3C)c1,nt,nt,-4.7%,nt,nt,3.4%
CS(=O)(=O)c1ccc2nc(NC(=O)c3ccccc3)sc2c1,nt,0.501µM*,nt,?,0.631µM*,2.13µM*
